# Test results published in article PMC7862700, “An all-to-all approach to the identification of sequence-specific readers for epigenetic DNA modifications on cytosine”.
# How the values were obtained:
# Assay in all cases: DAPPL (digital affinity profiling via proximity ligation, sequencing); 10 mM Tris-HCl pH 7.5, 50 mM NaCl, 1 mM DTT, 4% glycerol, room temperature, 30 min; GST-TFs on glutathione beads, 16-mer random dsDNA library, 0.1% formaldehyde crosslink after washing; high values mean tight binding
# Details in all cases: protein: recombinant; tags: N-terminal GST; dsDNA, one strand shown
# ERF = target: T1, ERF (Homo sapiens, UniProt P50548 1-548)
# T1 sequence: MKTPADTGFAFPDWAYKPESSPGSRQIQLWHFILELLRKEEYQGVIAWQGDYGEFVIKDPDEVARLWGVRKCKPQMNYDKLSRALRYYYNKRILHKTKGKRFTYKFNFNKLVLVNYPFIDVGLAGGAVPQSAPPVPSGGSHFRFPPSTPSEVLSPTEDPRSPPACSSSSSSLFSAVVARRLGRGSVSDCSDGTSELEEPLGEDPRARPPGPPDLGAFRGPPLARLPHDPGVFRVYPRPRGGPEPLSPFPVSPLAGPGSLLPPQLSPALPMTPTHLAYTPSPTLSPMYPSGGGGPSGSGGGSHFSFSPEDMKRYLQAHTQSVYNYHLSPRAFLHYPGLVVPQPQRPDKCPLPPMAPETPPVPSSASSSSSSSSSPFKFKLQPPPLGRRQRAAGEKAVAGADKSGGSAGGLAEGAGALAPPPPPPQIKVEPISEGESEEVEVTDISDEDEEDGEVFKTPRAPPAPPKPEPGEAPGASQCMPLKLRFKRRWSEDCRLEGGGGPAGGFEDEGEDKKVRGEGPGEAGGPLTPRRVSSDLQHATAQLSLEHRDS
# Method in brief: (§1)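 Pools were built from human transcription factors expressed in yeast as GST fusions, captured on glutathione beads and DNA-barcoded, along with a tag-only sample. Incubation with 200 nmole of a 16-mer random double-stranded DNA library lasted 30 min at room temperature in Tris/NaCl/DTT/glycerol buffer, and was followed by washing, 0.1% formaldehyde crosslinking, proximity ligation, PCR amplification and Illumina NextSeq500 sequencing. Binding signal is the quotient of each hexamer's read frequency for a factor and its frequency for the tag-only sample.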
# ETV3L = target: T2, ETV3L (Homo sapiens, UniProt Q6ZN32 1-361)
# T2 sequence: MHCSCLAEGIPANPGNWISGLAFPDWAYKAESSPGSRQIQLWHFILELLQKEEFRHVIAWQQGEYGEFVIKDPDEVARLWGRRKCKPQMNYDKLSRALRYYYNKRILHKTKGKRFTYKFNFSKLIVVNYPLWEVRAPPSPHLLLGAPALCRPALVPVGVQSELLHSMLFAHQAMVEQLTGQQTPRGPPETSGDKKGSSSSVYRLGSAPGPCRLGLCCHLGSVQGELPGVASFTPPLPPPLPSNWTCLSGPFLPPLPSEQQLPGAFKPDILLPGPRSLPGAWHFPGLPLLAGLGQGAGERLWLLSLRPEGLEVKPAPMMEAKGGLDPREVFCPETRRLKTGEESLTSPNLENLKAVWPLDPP
# Method in brief: as §1
# ETS2 = target: T3, ETS2 (Homo sapiens, UniProt P15036 1-469)
# T3 sequence: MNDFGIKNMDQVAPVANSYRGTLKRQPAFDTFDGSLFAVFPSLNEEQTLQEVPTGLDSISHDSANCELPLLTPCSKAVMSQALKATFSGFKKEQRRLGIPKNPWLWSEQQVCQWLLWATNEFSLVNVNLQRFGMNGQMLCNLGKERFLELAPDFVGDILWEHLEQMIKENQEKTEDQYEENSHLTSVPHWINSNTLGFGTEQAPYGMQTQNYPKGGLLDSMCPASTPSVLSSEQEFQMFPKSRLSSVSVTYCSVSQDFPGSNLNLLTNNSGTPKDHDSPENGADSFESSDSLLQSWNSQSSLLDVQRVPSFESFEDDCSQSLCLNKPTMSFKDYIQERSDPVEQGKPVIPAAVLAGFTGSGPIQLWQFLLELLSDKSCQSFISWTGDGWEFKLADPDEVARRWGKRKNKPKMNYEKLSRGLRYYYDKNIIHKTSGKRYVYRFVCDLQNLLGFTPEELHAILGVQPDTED
# Method in brief: as §1
# SPDEF = target: T4, SPDEF (Homo sapiens, UniProt O95238 1-335)
# T4 sequence: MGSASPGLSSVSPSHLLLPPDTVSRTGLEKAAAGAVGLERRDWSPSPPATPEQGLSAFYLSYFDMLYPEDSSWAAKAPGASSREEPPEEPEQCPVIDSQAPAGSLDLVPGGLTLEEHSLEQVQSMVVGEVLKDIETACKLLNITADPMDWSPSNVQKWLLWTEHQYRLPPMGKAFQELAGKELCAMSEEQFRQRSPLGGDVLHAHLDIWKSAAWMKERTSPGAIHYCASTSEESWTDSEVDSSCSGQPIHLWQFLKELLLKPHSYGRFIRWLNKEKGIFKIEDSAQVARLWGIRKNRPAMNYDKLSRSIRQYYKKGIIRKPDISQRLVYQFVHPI
# Method in brief: as §1
# ETV7 = target: T5, ETV7 (Homo sapiens, UniProt Q9Y603 1-341)
# T5 sequence: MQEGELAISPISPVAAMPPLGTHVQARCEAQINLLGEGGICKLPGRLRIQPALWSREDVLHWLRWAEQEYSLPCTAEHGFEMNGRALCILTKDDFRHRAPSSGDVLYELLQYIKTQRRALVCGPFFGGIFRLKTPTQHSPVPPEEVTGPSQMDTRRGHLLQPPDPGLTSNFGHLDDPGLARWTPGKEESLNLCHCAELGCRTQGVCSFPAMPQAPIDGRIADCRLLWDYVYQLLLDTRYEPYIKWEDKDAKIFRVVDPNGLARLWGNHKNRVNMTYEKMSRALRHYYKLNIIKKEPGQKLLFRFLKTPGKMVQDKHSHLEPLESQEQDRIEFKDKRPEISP
# Method in brief: as §1
# ELF5 = target: T6, ELF5 (Homo sapiens, UniProt Q9UKW6-2 1-255)
# T6 sequence: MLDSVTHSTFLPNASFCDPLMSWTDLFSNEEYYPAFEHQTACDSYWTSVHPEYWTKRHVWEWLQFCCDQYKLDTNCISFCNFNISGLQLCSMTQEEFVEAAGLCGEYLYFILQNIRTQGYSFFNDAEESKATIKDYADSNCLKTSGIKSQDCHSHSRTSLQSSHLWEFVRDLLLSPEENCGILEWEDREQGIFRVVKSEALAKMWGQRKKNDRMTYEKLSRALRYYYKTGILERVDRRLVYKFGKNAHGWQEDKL
# Method in brief: as §1
# ETV3 = target: T7, ETV3 (Homo sapiens, UniProt P41162-2 1-143)
# T7 sequence: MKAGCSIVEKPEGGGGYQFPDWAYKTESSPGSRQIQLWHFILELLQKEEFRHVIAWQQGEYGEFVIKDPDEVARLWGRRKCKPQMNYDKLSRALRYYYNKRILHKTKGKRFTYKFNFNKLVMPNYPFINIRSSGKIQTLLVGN
# Method in brief: as §1
# ETV6 = ETV6 (Homo sapiens, UniProt P41212 1-452)
# ETV6, sequence (P41212 whole entry): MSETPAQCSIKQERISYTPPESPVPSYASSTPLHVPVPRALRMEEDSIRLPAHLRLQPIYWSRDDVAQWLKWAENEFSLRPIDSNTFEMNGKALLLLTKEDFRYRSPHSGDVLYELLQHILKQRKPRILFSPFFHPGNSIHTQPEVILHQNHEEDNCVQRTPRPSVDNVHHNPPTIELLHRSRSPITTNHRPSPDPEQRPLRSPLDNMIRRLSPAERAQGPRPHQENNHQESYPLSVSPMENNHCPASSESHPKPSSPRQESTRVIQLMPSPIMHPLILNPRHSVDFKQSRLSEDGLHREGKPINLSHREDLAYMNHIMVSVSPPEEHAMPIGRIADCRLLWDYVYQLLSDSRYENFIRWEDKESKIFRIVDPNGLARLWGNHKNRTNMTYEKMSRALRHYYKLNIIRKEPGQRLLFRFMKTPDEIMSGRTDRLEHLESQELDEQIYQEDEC
# Method in brief: as §1
sequence,measurement,setting,value
CTTCAA,binding signal,ERF,"1.41 fold enrichment (6-mer frequency, TF over GST control)"
same,binding signal,ETV3L,"1.3 fold enrichment (6-mer frequency, TF over GST control)"
same,binding signal,ETS2,"1.25 fold enrichment (6-mer frequency, TF over GST control)"
same,binding signal,SPDEF,"1.34 fold enrichment (6-mer frequency, TF over GST control)"
same,binding signal,ETV7,"1.27 fold enrichment (6-mer frequency, TF over GST control)"
same,binding signal,ELF5,"1.32 fold enrichment (6-mer frequency, TF over GST control)"
same,binding signal,ETV3,"1.29 fold enrichment (6-mer frequency, TF over GST control)"
same,binding signal,ETV6,"1.39 fold enrichment (6-mer frequency, TF over GST control)"
ATAACT,binding signal,ERF,"1.24 fold enrichment (6-mer frequency, TF over GST control)"
same,binding signal,ETV3L,"1.22 fold enrichment (6-mer frequency, TF over GST control)"
same,binding signal,ETS2,"1.27 fold enrichment (6-mer frequency, TF over GST control)"
same,binding signal,SPDEF,"1.18 fold enrichment (6-mer frequency, TF over GST control)"
same,binding signal,ETV7,"1.24 fold enrichment (6-mer frequency, TF over GST control)"
same,binding signal,ELF5,"1.29 fold enrichment (6-mer frequency, TF over GST control)"
same,binding signal,ETV3,"1.34 fold enrichment (6-mer frequency, TF over GST control)"
same,binding signal,ETV6,"1.27 fold enrichment (6-mer frequency, TF over GST control)"
TTCTTT,binding signal,ERF,"1.08 fold enrichment (6-mer frequency, TF over GST control)"
same,binding signal,ETV3L,"1.27 fold enrichment (6-mer frequency, TF over GST control)"
same,binding signal,ETS2,"1.32 fold enrichment (6-mer frequency, TF over GST control)"
same,binding signal,SPDEF,"1.08 fold enrichment (6-mer frequency, TF over GST control)"
same,binding signal,ETV7,"1.24 fold enrichment (6-mer frequency, TF over GST control)"
same,binding signal,ELF5,"1.13 fold enrichment (6-mer frequency, TF over GST control)"
same,binding signal,ETV3,"1.2 fold enrichment (6-mer frequency, TF over GST control)"
same,binding signal,ETV6,"1.14 fold enrichment (6-mer frequency, TF over GST control)"
CTATAC,binding signal,ERF,"1.21 fold enrichment (6-mer frequency, TF over GST control)"
same,binding signal,ETV3L,"1.19 fold enrichment (6-mer frequency, TF over GST control)"
same,binding signal,ETS2,"1.28 fold enrichment (6-mer frequency, TF over GST control)"
same,binding signal,SPDEF,"1.39 fold enrichment (6-mer frequency, TF over GST control)"
same,binding signal,ETV7,"1.19 fold enrichment (6-mer frequency, TF over GST control)"
same,binding signal,ELF5,"1.26 fold enrichment (6-mer frequency, TF over GST control)"
same,binding signal,ETV3,"1.24 fold enrichment (6-mer frequency, TF over GST control)"
same,binding signal,ETV6,"1.28 fold enrichment (6-mer frequency, TF over GST control)"
TATTAA,binding signal,ERF,"1.22 fold enrichment (6-mer frequency, TF over GST control)"
same,binding signal,ETV3L,"1.18 fold enrichment (6-mer frequency, TF over GST control)"
same,binding signal,ETS2,"1.17 fold enrichment (6-mer frequency, TF over GST control)"
same,binding signal,SPDEF,"1.18 fold enrichment (6-mer frequency, TF over GST control)"
same,binding signal,ETV7,"1.15 fold enrichment (6-mer frequency, TF over GST control)"
same,binding signal,ELF5,"1.13 fold enrichment (6-mer frequency, TF over GST control)"
same,binding signal,ETV3,"1.16 fold enrichment (6-mer frequency, TF over GST control)"
same,binding signal,ETV6,"1.12 fold enrichment (6-mer frequency, TF over GST control)"
CTTAGC,binding signal,ERF,"1.25 fold enrichment (6-mer frequency, TF over GST control)"
same,binding signal,ETV3L,"1.23 fold enrichment (6-mer frequency, TF over GST control)"
same,binding signal,ETS2,"1.18 fold enrichment (6-mer frequency, TF over GST control)"
same,binding signal,SPDEF,"1.15 fold enrichment (6-mer frequency, TF over GST control)"
same,binding signal,ETV7,"1.16 fold enrichment (6-mer frequency, TF over GST control)"
same,binding signal,ELF5,"1.16 fold enrichment (6-mer frequency, TF over GST control)"
same,binding signal,ETV3,"1.22 fold enrichment (6-mer frequency, TF over GST control)"
same,binding signal,ETV6,"1.2 fold enrichment (6-mer frequency, TF over GST control)"
ATAAAT,binding signal,ERF,"1.19 fold enrichment (6-mer frequency, TF over GST control)"
same,binding signal,ETV3L,"1.18 fold enrichment (6-mer frequency, TF over GST control)"
same,binding signal,ETS2,"1.19 fold enrichment (6-mer frequency, TF over GST control)"
same,binding signal,SPDEF,"1.17 fold enrichment (6-mer frequency, TF over GST control)"
same,binding signal,ETV7,"1.14 fold enrichment (6-mer frequency, TF over GST control)"
same,binding signal,ELF5,"1.08 fold enrichment (6-mer frequency, TF over GST control)"
same,binding signal,ETV3,"1.19 fold enrichment (6-mer frequency, TF over GST control)"
same,binding signal,ETV6,"1.25 fold enrichment (6-mer frequency, TF over GST control)"
